# In the supplement of paper PMC8975748:
# Structures can show the parent of a compound that is named as a salt. ± gives the standard deviation of the averaged measurements.
# Columns and labels:
# [1] = system: Saccharomyces cerevisiae BY4741 SeMeCo community; experiment: mean cell size (pixel area) (pixels); higher = larger cells; conditions: 10 µM; 24 h; SM minimal medium
# How it was run: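 Mean cell pixel area per well was measured in a four-plasmid fluorescent community of Saccharomyces cerevisiae BY4741, where every plasmid complements one auxotrophy and carries a fluorescent marker. Cells from an overnight preculture at OD600 = 1.0 were diluted to OD600 = 0.3 and dispensed at 70 µl into 384-well plates acoustically predosed with drug to a final 10 µM in SM medium. Incubation lasted 24 h, followed by paraformaldehyde fixation, automated confocal imaging and analysis in Harmony. Reported figures are averaged over 3 replicates. Same SeMeCo high-content imaging drug screen: Selleck FDA-approved drugs at 10 µM, 24 h in SM medium, 384-well plates, 3 replicates.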
# [2] = system: Saccharomyces cerevisiae BY4741 SeMeCo community; experiment: z-score of prototroph abundance vs DMSO median; higher = larger share of this subpopulation than in DMSO controls; conditions: 10 µM; 24 h; SM minimal medium; subpopulation (auxotrophy): Prototroph
# How it was run: (§1)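 A Saccharomyces cerevisiae BY4741 community carried four plasmids, each restoring one auxotrophy and encoding a distinct fluorescent protein. It was pre-grown overnight to OD600 1.0, diluted to 0.3, and 70 µl was added to 384-well plates acoustically predosed with library drugs (10 µM final), then grown 24 h in minimal SM medium. Cells were paraformaldehyde-fixed and imaged by automated confocal microscopy, with single-auxotroph fluorescent strains setting thresholds and autofluorescence correction. Each subpopulation's abundance was scored as a z-score against the vehicle-well median.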
# [3] = system: Saccharomyces cerevisiae BY4741 SeMeCo community; experiment: z-score of subpopulation abundance vs DMSO median, subpopulation auxotrophic for M; higher = larger share of this subpopulation than in DMSO controls; conditions: 10 µM; 24 h; SM minimal medium; subpopulation (auxotrophy): M
# How it was run: as §1
# [4] = system: Saccharomyces cerevisiae BY4741 SeMeCo community; experiment: z-score of subpopulation abundance vs DMSO median, subpopulation auxotrophic for U; higher = larger share of this subpopulation than in DMSO controls; conditions: 10 µM; 24 h; SM minimal medium; subpopulation (auxotrophy): U
# How it was run: as §1
# [5] = system: Saccharomyces cerevisiae BY4741 SeMeCo community; experiment: z-score of subpopulation abundance vs DMSO median, subpopulation auxotrophic for H; higher = larger share of this subpopulation than in DMSO controls; conditions: 10 µM; 24 h; SM minimal medium; subpopulation (auxotrophy): H
# How it was run: as §1
# [6] = system: Saccharomyces cerevisiae BY4741 SeMeCo community; experiment: z-score of subpopulation abundance vs DMSO median, subpopulation auxotrophic for LU; higher = larger share of this subpopulation than in DMSO controls; conditions: 10 µM; 24 h; SM minimal medium; subpopulation (auxotrophy): LU
# How it was run: as §1
# [7] = system: Saccharomyces cerevisiae BY4741 SeMeCo community; experiment: z-score of subpopulation abundance vs DMSO median, subpopulation auxotrophic for LM; higher = larger share of this subpopulation than in DMSO controls; conditions: 10 µM; 24 h; SM minimal medium; subpopulation (auxotrophy): LM
# How it was run: as §1
# [8] = system: Saccharomyces cerevisiae BY4741 SeMeCo community; experiment: z-score of subpopulation abundance vs DMSO median, subpopulation auxotrophic for HM; higher = larger share of this subpopulation than in DMSO controls; conditions: 10 µM; 24 h; SM minimal medium; subpopulation (auxotrophy): HM
# How it was run: as §1
# [9] = system: Saccharomyces cerevisiae BY4741 SeMeCo community; experiment: z-score of subpopulation abundance vs DMSO median, subpopulation auxotrophic for UM; higher = larger share of this subpopulation than in DMSO controls; conditions: 10 µM; 24 h; SM minimal medium; subpopulation (auxotrophy): UM
# How it was run: as §1
# [10] = system: Saccharomyces cerevisiae BY4741 SeMeCo community; experiment: z-score of subpopulation abundance vs DMSO median, subpopulation auxotrophic for HL; higher = larger share of this subpopulation than in DMSO controls; conditions: 10 µM; 24 h; SM minimal medium; subpopulation (auxotrophy): HL
# How it was run: as §1
# [11] = system: Saccharomyces cerevisiae BY4741 SeMeCo community; experiment: z-score of subpopulation abundance vs DMSO median, subpopulation auxotrophic for HLU; higher = larger share of this subpopulation than in DMSO controls; conditions: 10 µM; 24 h; SM minimal medium; subpopulation (auxotrophy): HLU
# How it was run: as §1
# [12] = system: Saccharomyces cerevisiae BY4741 SeMeCo community; experiment: z-score of subpopulation abundance vs DMSO median, subpopulation auxotrophic for HLM; higher = larger share of this subpopulation than in DMSO controls; conditions: 10 µM; 24 h; SM minimal medium; subpopulation (auxotrophy): HLM
# How it was run: as §1
# [13] = system: Saccharomyces cerevisiae BY4741 SeMeCo community; experiment: z-score of subpopulation abundance vs DMSO median, subpopulation auxotrophic for HUM; higher = larger share of this subpopulation than in DMSO controls; conditions: 10 µM; 24 h; SM minimal medium; subpopulation (auxotrophy): HUM
# How it was run: as §1
# [14] = system: Saccharomyces cerevisiae BY4741 SeMeCo community; experiment: z-score of subpopulation abundance vs DMSO median, subpopulation auxotrophic for LUM; higher = larger share of this subpopulation than in DMSO controls; conditions: 10 µM; 24 h; SM minimal medium; subpopulation (auxotrophy): LUM
# How it was run: as §1
# [15] = system: Saccharomyces cerevisiae BY4741 SeMeCo community; experiment: z-score of subpopulation abundance vs DMSO median, subpopulation auxotrophic for HLUM; higher = larger share of this subpopulation than in DMSO controls; conditions: 10 µM; 24 h; SM minimal medium; subpopulation (auxotrophy): HLUM
# How it was run: as §1
# [16] = system: Saccharomyces cerevisiae BY4741 SeMeCo community; experiment: z-score of subpopulation abundance vs DMSO median, subpopulation auxotrophic for HU; higher = larger share of this subpopulation than in DMSO controls; conditions: 10 µM; 24 h; SM minimal medium; subpopulation (auxotrophy): HU
# How it was run: as §1
# [17] = system: Saccharomyces cerevisiae BY4741 SeMeCo community; experiment: z-score of subpopulation abundance vs DMSO median, subpopulation auxotrophic for L; higher = larger share of this subpopulation than in DMSO controls; conditions: 10 µM; 24 h; SM minimal medium; subpopulation (auxotrophy): L
# How it was run: as §1
Compound,mean cell size [1],z-score of prototroph abundance [2],z-score of subpopulation abundance [3],z-score of subpopulation abundance [4],z-score of subpopulation abundance [5],z-score of subpopulation abundance [6],z-score of subpopulation abundance [7],z-score of subpopulation abundance [8],z-score of subpopulation abundance [9],z-score of subpopulation abundance [10],z-score of subpopulation abundance [11],z-score of subpopulation abundance [12],z-score of subpopulation abundance [13],z-score of subpopulation abundance [14],z-score of subpopulation abundance [15],z-score of subpopulation abundance [16],z-score of subpopulation abundance [17]
CN1CCN(C2=Nc3ccccc3Oc3ccc(Cl)cc32)CC1 [Loxapine Succinate],12.4 ± 0.17,-0.71,-0.12,0.78,0.08,1.85,0.87,0.14,0.97,1.02,0.59,0.21,-0.1,1.15,0.78,,
O=S1(=O)CCN(CN2CCS(=O)(=O)NC2)CN1 [Taurolidine],12.5 ± 0.25,0.42,-0.34,,-0.57,0.35,-0.78,-1.08,0.3,-1.35,-0.43,-0.64,-0.52,-0.43,-0.55,0.18,
COc1cc(N)c(Cl)cc1C(=O)NC1CCN(CCCOc2ccc(F)cc2)CC1OC (centres undefined) [Cisapride hydrate],12.52 ± 0.044,-0.46,0.32,,0.05,0.83,-0.23,0.29,0.98,-0.17,0.05,0.12,0.84,-0.28,-0.3,1.34,
CCCCCCCCCCCCCCCCCCOP(=O)([O-])OC1CC[N+](C)(C)CC1 [Perifosine (KRX-0401)],9.8 ± 0.56,-18.5,-5.15,-2.84,3.48,12.1,,12.7,7.06,18.8,13.3,31.5,45.1,10.2,180,,
COc1ccc(C2CNC(=O)C2)cc1OC1CCCC1 (stereo not drawn) [S- (+)-Rolipram],,1.36,-0.3,-0.01,-0.73,-0.96,-0.87,-0.72,-1.18,-0.58,-1.07,-0.94,-0.99,-1.24,-1.15,-0.33,
CC(C)[N+](C)(CCOC(=O)C1c2ccccc2Oc2ccccc21)C(C)C [Propantheline bromide],12.5 ± 0.22,0.94,1.26,-0.28,0.9,-0.92,-0.04,0.76,-1.12,-0.65,-1.23,-0.74,-1.29,-1.5,,-0.76,
CCCCOc1ccc(CC(=O)NO)cc1 [Bufexamac],12.53 ± 0.12,1.23,-0.94,0.85,,-0.51,-1.36,-0.9,-0.32,-0.85,-0.71,-1.19,-1.13,-0.9,,0.4,
Clc1ccc(COC(Cn2ccnc2)c2ccc(Cl)cc2Cl)c(Cl)c1 (centres undefined) [Miconazole],12.5 ± 0.13,-9.47,-7.11,2.67,27.8,4.36,-1.8,0.94,1.59,7.22,11.1,12.2,6.04,0.67,,22.4,
N#Cc1ccc2[nH]cc(CCCCN3CCN(c4ccc5oc(C(N)=O)cc5c4)CC3)c2c1 [Vilazodone HCl],12.34 ± 0.018,-0.4,1.09,,,-0.14,0.25,0.6,,0.87,-0.1,-0.45,0.23,0.66,-0.28,,
COCCCOc1ccnc(C[S+]([O-])c2nc3ccccc3[nH]2)c1C (centres undefined) [Rebeprazole sodium],12.5 ± 0.13,-0.38,0.58,0.15,-0.76,-0.77,0.03,0.23,,-0.55,1.09,-0.22,0.36,0.11,0.04,-0.49,
O=C(O)CCNC(=O)c1ccccc1 [Betamipron],12.6 ± 0.21,-0.09,0.51,0.99,-0.34,-0.21,-0.71,-0.4,0.43,-0.92,-1,-1.05,-0.33,-0.64,-0.5,0.19,
COc1cc(N)c(Cl)cc1C(=O)NC1CCN(CCCOc2ccc(F)cc2)CC1OC (centres undefined) [Cisapride],12 ± 0.14,1.03,-1.29,-0.14,-0.08,,-0.7,-1.22,-0.35,-0.95,0.37,-0.82,-0.94,-0.18,-0.17,-0.01,0.11
CCN1CCN(C(=O)N[C@@H](C(=O)N[C@@H]2C(=O)N3[C@@H]2SC(C)(C)[C@@H]3C(=O)O)c2ccccc2)C(=O)C1=O [Piperacillin Sodium],12.6 ± 0.14,-0.12,0.21,-0.72,-0.01,-0.03,0.88,1.21,-0.96,0.54,0.68,,,,-0.13,,
COC(=O)C1=C(C)NC(C)=C(C(=O)OCCN(C)Cc2ccccc2)C1c1cccc([N+](=O)[O-])c1 (centres undefined) [Nicardipine HCl],12.4 ± 0.28,-0.59,1.01,-0.42,0.19,,1.01,0.65,0.26,-0.11,0.11,-0.22,0.62,-0.01,-0.44,0,0.97
O=C(CCCN1CCC(O)(c2ccc(Cl)cc2)CC1)c1ccc(F)cc1 [Haloperidol],12.4 ± 0.2,0.57,-0.16,-0.4,-0.68,-0.75,0.48,-0.68,,0.01,0.13,,-0.8,-0.06,0.12,-0.95,
